PubChem BioAssay (NCATS)
Unmarked numbers belong to inactive results. Calls follow the shape of the dose curve; as a rule, active = well fitted curve in the direction sought with a large enough effect; inconclusive = small, poorly fitted or top-dose-only effect, or effect the other way, or another doubt; inactive = no such curve, though single readings can be large or run the other way.

assay: qHTS for Inhibitors of Cell Surface uPA Generation: Validation Assay (AID 493164); settings: mouse cells, plasminogen activation; series mostly up to 38.3 µM; activity change: at the top concentration;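 also: RAW 264.7 macrophage cells exposed to compound for 18 h; 0% is about no effect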
Source text: NIH Chemical Genomics Center [NCGC]
NIH Molecular Libraries Probe Centers Network [MLPCN]
Assay Submitter (PI): Thomas Bugge
The overall objective of this project is to perform a quantitative high throughput screen (qHTS) to identify novel compounds that inhibit the generation of cell surface urokinase activity. The urokinase plasminogen activator (uPA) is one of the two primary endogenous systems that mediate plasminogen activation into plasmin. Members of this system, including uPA and its receptor (uPAR), are overexpressed in several malignant tumors. This system plays a major role in adhesion, migration, invasion and metastasis of cancer cells. Small molecule inhibitors of the uPA system will serve as probes to understand the molecular mechanisms of the uPA cascade and better understanding the microenvironmental circumstances that facilitate the activation of plasminogen by uPA, and finally may provide novel candidate agents for anticancer drug therapy.
[…] […] Upon inhibition of the uPA activation cascade, the subsequent cell surface uPA activity-dependent translocation of LF into the cytoplasm is inhibited. ATP-Lite is used to measure intracellular ATP concentrations, which remain increased if LF entry into the cytoplasm is inhibited. This validation assay was performed using a small set of validation compounds.
uPA assay protocol summary:
RAW 264.7 cells were maintained in DMEM medium (Invitrogen, Carlsbad, CA) at 37C under a humidified atmosphere containing 5% CO2 and 95% air. The medium contained 10% FBS, 1 mM sodium pyruvate and 50 U/ml penicillin/streptamycin (Invitrogen, Carlsbad, CA). All compounds were screened as 7-point titration from 2.45 nM to 38.3 uM final concentration. The assay was performed in 1536-well format plate as follows:
1.Dispensing RAW 264.7 cells into 1536-well, white walled tissue culture plates at a density of 4000 cells/well (4 uL).
2.Incubation at 37 C in a 5% CO2 incubator overnight.
3.Serially diluting compounds (1:5 serial dilution; 0.0024 uM to […] final concentration) in 23 nl DMSO.
5.Incubating the compound and reagent-treated plates for 18 hours at 37 C in a 5% CO2 incubator.
6.Adding ATP-Lite (3 ul).
7.Reading plates by ViewLux with an exposure length of 5 seconds.

Compound	activity change [%]
C1CCC(N=C(NC23CC4CC(CC(C4)C2)C3)N2CCOCC2)CC1	0.719
Cc1cccc(/C=C/c2ccccc2)n1	-0.0229
C[C@H](Cc1ccccc1)Nc1ncnc2c1ncn2[C@@H]1O[C@H](CO)[C@@H](O)[C@H]1O	-0.444
CN1C2CCCC1CC(NC(=O)c1nn(C)c3ccccc13)C2 (configuration not stated)	-0.182
O=C1c2ccccc2C(=O)c2c(NCCc3ccc(O)cc3)ccc(NCCc3ccc(O)cc3)c21	3.01
CC[N+](CC)(CC)CC	-1.17
N#C/C(=C\c1ccc(O)c(O)c1)C(=O)Nc1ccccc1	2.08
Oc1cc2c(c(Cl)c1O)CCNCC2c1ccccc1 (configuration not stated)	3.07
Nc1c(S(=O)(=O)O)cc(Nc2ccc(Nc3nc(Cl)nc(Nc4ccc(S(=O)(=O)O)cc4)n3)c(S(=O)(=O)O)c2)c2c1C(=O)c1ccccc1C2=O	0.717
CCc1ccc(/C=C2/SC(=S)NC2=O)cc1	1.62
O=Nc1c(-c2c(O)[nH]c3ccccc23)[nH]c2ccccc12	1.27
S=C(Nc1ccccc1)Nc1nccs1	1.95
